This is one part of a sample in which hits are shown more often than they occur.
Dicer processing – inhibitors of Dicer pre-microRNA processing, primary screen, biochemical, cat-ELCCA, chemiluminescence. Endoribonuclease Dicer (Homo sapiens), Q9UPY3. cat-ELCCA pre-miR-21 Dicer processing; stronger effect = higher value. z-score at 25 µM. hit rate 6% among 47,000; in the data active = z-score above about 3, passing the limit was not always enough;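 note: plate controls were vehicle for no effect and no enzyme for full effect; higher signal means more uncleaved substrate so more Dicer inhibition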
Target sequence (Q9UPY3 whole entry, looked up): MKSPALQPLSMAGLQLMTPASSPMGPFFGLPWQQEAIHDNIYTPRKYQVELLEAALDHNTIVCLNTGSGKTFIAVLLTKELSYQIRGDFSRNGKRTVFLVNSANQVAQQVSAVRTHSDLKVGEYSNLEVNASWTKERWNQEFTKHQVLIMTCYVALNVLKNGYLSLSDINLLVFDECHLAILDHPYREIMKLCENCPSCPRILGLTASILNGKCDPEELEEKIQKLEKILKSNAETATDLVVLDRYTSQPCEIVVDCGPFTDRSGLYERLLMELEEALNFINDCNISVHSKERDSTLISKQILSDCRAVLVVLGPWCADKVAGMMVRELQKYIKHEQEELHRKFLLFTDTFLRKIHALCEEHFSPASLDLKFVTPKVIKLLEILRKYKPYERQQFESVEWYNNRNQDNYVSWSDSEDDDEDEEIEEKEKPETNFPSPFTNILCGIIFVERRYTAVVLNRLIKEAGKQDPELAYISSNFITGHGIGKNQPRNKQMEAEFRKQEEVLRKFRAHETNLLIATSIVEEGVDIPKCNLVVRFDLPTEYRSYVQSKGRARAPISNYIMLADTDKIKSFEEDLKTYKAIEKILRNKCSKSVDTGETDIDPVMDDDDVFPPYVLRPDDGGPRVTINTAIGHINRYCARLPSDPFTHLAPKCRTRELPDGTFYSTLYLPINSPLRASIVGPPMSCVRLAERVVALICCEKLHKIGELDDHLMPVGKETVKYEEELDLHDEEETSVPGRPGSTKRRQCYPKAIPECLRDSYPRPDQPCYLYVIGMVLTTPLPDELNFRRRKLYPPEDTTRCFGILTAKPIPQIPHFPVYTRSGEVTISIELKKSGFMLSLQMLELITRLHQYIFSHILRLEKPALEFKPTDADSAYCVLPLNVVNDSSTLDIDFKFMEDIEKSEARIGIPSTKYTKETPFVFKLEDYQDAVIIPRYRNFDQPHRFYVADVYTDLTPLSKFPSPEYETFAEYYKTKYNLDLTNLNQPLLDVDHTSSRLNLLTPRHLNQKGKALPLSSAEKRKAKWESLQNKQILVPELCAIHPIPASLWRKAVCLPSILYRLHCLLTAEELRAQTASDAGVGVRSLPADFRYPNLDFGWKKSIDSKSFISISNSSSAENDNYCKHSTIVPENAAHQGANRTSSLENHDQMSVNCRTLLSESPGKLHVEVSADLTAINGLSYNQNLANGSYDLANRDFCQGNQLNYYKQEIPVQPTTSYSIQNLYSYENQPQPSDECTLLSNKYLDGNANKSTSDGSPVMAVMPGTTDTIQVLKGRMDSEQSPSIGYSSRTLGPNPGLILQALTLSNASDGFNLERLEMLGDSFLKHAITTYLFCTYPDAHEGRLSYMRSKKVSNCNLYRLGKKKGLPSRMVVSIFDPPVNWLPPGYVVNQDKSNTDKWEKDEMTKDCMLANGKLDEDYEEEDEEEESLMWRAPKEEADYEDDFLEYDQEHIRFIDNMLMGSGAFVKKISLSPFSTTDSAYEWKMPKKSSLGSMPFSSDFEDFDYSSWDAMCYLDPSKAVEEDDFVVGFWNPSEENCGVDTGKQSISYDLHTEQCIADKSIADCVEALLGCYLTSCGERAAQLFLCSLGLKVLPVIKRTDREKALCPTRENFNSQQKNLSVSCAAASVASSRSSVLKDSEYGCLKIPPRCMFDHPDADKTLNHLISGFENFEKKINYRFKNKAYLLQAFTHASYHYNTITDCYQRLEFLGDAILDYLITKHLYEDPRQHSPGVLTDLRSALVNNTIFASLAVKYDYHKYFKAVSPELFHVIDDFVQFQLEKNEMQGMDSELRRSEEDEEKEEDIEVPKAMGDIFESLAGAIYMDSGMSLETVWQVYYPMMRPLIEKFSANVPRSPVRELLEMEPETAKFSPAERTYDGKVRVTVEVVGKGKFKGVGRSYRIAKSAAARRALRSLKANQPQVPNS
An asterisk follows results filed as active.

SMILES	Dicer processing
COc1cc2c(cc1OC)CN(C(=O)CSc1nnc3ccccn13)CC2	-0.05
CCCc1[nH]n(C)c(=O)c1C(=O)c1cc2ccccc2s1	-3.2
COc1ccc(-c2cc(-c3ccccc3O)[nH]n2)cc1OC	5*
Cc1coc(C)c1C(=O)CC1(O)C(=O)N(C)c2ccccc21 (stereo not drawn)	3.4*
Cc1ccc2ccc(C(Nc3ccccn3)c3ccccc3)c(O)c2n1 (stereo not drawn)	5.9*
C#CC(O)(c1ccccc1)c1ccccc1	0.09
Cn1nc(C(F)(F)F)cc1OS(=O)(=O)c1ccc(Cl)cc1	-1.5
Cc1ccc(N2C(=O)c3oc4ccccc4c(=O)c3C2c2ccc(Br)cc2)nc1 (stereo not drawn)	2.7
Cc1ccc(CNc2ccc(N3CCOCC3)cc2)s1	4*
CCOC(=O)Nc1ccc(NCc2ccc(F)cc2)nc1N	-7.8
c1ccc(Nc2nc3c(s2)Cc2ccccc2-3)cc1	-1.4
COC(=O)C1=C(C)Nc2nc3ccccc3n2C1c1cc(OC)ccc1OC (stereo not drawn)	-0.05
O=C1c2ccccc2/C(=N/O)C1[N+](=O)[O-] (stereo not drawn)	-6.5
CC1(C)NC(=O)N(CC(O)COc2ccc3ccccc3c2)C1=O (stereo not drawn)	-0.09
Cc1[nH]c2ccccc2c1C(=O)CSc1nnc(C)n1-c1ccccc1	2.8
O=C1C2C3C=CC(CC3)C2C(=O)N1c1cccc(Cl)c1 (stereo not drawn)	3.3*
CSC(=NC#N)N1CCN(c2ccc([N+](=O)[O-])cn2)CC1	-0.34
COCCOC(=O)C1=C(C)NC2=C(C(=O)CC(C)(C)C2)C1c1ccc(C(=O)OC)cc1 (stereo not drawn)	-0.41
CC(=O)Nc1nc2ccccc2n1CCN(C)C	24
O=C1CCC(=O)N1CNc1cc(C(F)(F)F)cc(C(F)(F)F)c1	3.9*
O=C(Nc1sc2c(c1C(=O)O)CCCCC2)c1ccco1	2.7
Cc1ccc(S(=O)(=O)N2CN3CN(C2)CN(S(=O)(=O)c2ccc(C)cc2)C3)cc1	-1.4
Fc1ccc(C2=NN(c3ccccc3)C(c3ccc(F)cc3)C2)cc1 (stereo not drawn)	2.4
Cc1c(NC(=O)CSc2nnc3c4ccccc4n(C)c3n2)c(=O)n(-c2ccccc2)n1C	3.2*
CCOC(=O)C1=C(C)NC2=C(C(=O)CC(c3ccccc3)C2)C1c1cccc2ccccc12 (stereo not drawn)	0.44
SMILES	Dicer processing
Cc1onc(-c2ccccc2)c1C(=O)Nc1ccc(N)cc1	1.8
CCOc1ccc(C2c3c(oc4ccccc4c3=O)C(=O)N2c2ccccn2)cc1 (stereo not drawn)	2.1
Clc1cc2nsnc2cc1Cl	0.42
CCCS(=O)(=O)C/C(N)=N/OC(=O)c1ccc(Cl)cc1	-0.54
COC(=O)c1ccc(C2c3c(oc4ccccc4c3=O)C(=O)N2c2nncs2)cc1 (stereo not drawn)	-0.39
CCOC(=O)C1=C(C)Nc2nnnn2C1c1cc(Br)ccc1OCC (stereo not drawn)	1.5
O=C(Nc1nc2ccccc2c(=O)s1)c1ccco1	-0.49
Cc1ccc(S(=O)(=O)NCC(Sc2nnc3nc(C)cc(C)n23)c2ccccc2)cc1 (stereo not drawn)	3.5*
CC(C)CC(NC(=O)OC(C)(C)C)C(=O)NCc1ccccc1 (stereo not drawn)	0.85
CC(C)(C)c1ccc2c(c1)CN(c1cccc(C(=O)O)c1)CO2	-0.89
N/C(CC1CC1(Cl)Cl)=N\OC(=O)c1ccccc1 (stereo not drawn)	1.9
Cc1ccc(NS(=O)(=O)c2cc(Cl)c(Cl)cc2Cl)c(N)c1	8.3*
C=CCn1c(SCC)nc2c(c1=O)C1(CCCC1)Cc1ccccc1-2	-3.6
CCCCc1ccc(NC(=O)CSc2nnc(NC(=O)c3cccs3)s2)c(C)c1	-0.09
CCOC(=O)c1nnn(-c2nonc2N)c1CN(C)c1ccccc1	-0.22
CN(C)CCCN(Cc1ccc2c(c1)OCO2)C(=O)NC1CCCCC1	4.7*
CCOC(=O)NC(=S)N/N=C/c1ccccn1	-0.27
O=c1[nH]c2ccc(Br)cc2c(-c2ccccc2)c1CNS(=O)(=O)c1ccccc1	-0.53
S=c1[nH]nc(-c2ccncc2)n1/N=C/c1cn(-c2ccccc2)nc1-c1ccccc1	-0.67
O=C1CC(c2ccc(F)cc2)CC2=C1C(c1ccc([N+](=O)[O-])o1)Nc1ccccc1N2 (stereo not drawn)	-0.34
CCN(C1CCCCC1)S(=O)(=O)c1ccc(F)cc1	0.8
Cc1sc2c(c1C)C(O)=C(C(=O)Nc1cccc(Cl)c1)S(=O)(=O)N2C	2.4
COc1ccc(OC(=O)c2ccncc2)cc1	1.9
Cc1ccc(-c2nc(/N=C/N(C)C)sc2C)cc1Cl	-0.43
O=C(Nc1ccc2c(c1)OCO2)Oc1ccccc1	-0.16
SMILES	Dicer processing
FC(F)(F)c1c2c(nc3cc(-c4cccs4)nn13)-c1ccccc1C2	-0.63
O=C(c1cnc2cc(-c3ccc(Cl)cc3)nn2c1)c1ccccc1O	-0.69
O=C(O)c1cccc2cccc(Sc3cccc4ccccc34)c12	0.88
NC(=S)N/N=C/C=C/c1ccccc1	-0.92
COc1ccc2nc(-c3cccc(N)c3)[nH]c2c1	-1.3
c1ccc(-c2ccc(-c3cn4ccccc4n3)cc2)cc1	-0.11
CC1(C)Cc2c(sc3ncn4nc(-c5ccncc5)nc4c23)CO1	3.1*
O=C1CCN(c2cc(C(F)(F)F)nc3cc(Cl)cc(Cl)c23)CC1	0.34
CC1=C(C(=O)OCC(C)C)C(c2ccc(N(C)C)cc2)C2=C(CC(c3ccccc3)CC2=O)N1 (stereo not drawn)	3.6*
O=c1nc(Nc2ccc(OC(F)(F)F)cc2)c2ccccc2o1	0.39
Cc1nc2ccccc2n1CCN1CCOCC1	-0.46
CN1C/C(=C\c2ccc(C(F)(F)F)cc2)C2=NN(C)C(c3ccc(C(F)(F)F)cc3)C2C1 (stereo not drawn)	-0.13
CC1=C(C(=O)Nc2cccc(F)c2)C(c2ccsc2)C2=C(CC(C)(C)CC2=O)N1 (stereo not drawn)	3.7*
COC(=O)c1cc(=O)c2cccc(OC)c2[nH]1	-0.38
C/C(=N\OC(=O)c1ccc(C(F)(F)F)cc1)c1ccn(S(=O)(=O)c2ccccc2)c1	-0.23
COC(=O)c1cc(OC)c(OC)cc1NC(=O)N1c2ccccc2Sc2ccccc21	1.2
CCCCCCOc1ccc(OC(=O)c2ccncc2)cc1	8.9*
CCCOc1ccccc1C1C(C(=O)OCC)=C(C)NC2=C1C(=O)CC(c1ccccc1)C2 (stereo not drawn)	0.08
CCOC(=O)C1=C(C)N=C2SCC(=O)N2C1c1ccccc1 (stereo not drawn)	0.13
CCN(/C=C/c1nnnn1-c1ccc(Br)cc1)CC	-0.37
Cc1ccc(S(=O)(=O)c2c(C)cc(C)cc2C)cc1	-1.1
COC(=O)CCC(CCC(=O)OC)(C(=O)OC)C(=O)OC	-0.23

High-throughput results from PubChem.
